# Screening data from PubChem BioAssay.
# The full list was thinned out, with hits kept by preference.
# Dicer inh – human Dicer pre-microRNA cleavage inhibition; Q9UPY3; cat-ELCCA pre-miR-21 Dicer processing, chemiluminescence; hits give high values; z-score at 25 µM; 47,000 tested, 6% active; AID 1347074; in the data active means z-score above about 3, passing the limit was not always enough;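 further: plate controls were vehicle for no effect and no enzyme for full effect; higher signal means more uncleaved substrate so more Dicer inhibition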
# The depositor's hits bear a star.
SMILES,Dicer inh
Clc1ccc(-c2nc3cc(NCc4cccs4)ccc3o2)cc1,-0.22
Cc1ccc(-c2cc(-c3ccccc3)c(C#N)c(N)n2)cc1,-0.15
COc1ccc(-c2nc(-c3ccc(Cl)cc3)no2)cc1,4.19*
Cc1ccc(S(=O)(=O)N(C(=O)c2ccncc2)c2ccc3oc(=O)sc3c2)c(C)c1,7.67*
CC(C)(C)c1cc(NC(=O)Nc2ccc(Cl)cc2Cl)no1,-1.16
CCOC(=O)c1cnc(N2CCOCC2)nc1N,-0.5
CSc1scc2c1/C(=N\O)CC(C)(C)C2,8.45
O=C(CN1C2=NCCCN2c2ccccc21)c1ccc2c(c1)OCO2,0.97
Cc1cc(Cl)ccc1NC(=O)CC#N,-0.26
Cc1cc(C(F)(F)F)cc(NNC(=O)NC(=O)c2c(F)cccc2F)n1,6.93
COc1cc(Br)c(C(=O)O)cc1OC,0.65
CCOC(=O)c1sc(SCc2ccc(Cl)cc2)c2c1CC(C)(C)CC2=O,-0.24
O=C(N/N=C/c1cccs1)c1cc(=O)nc2sccn12,1.27
COc1ccc(N(C2C=CS(=O)(=O)C2)S(=O)(=O)c2ccc(Cl)cc2)cc1 (stereo not given),-1.01
C(=N\Nc1cc(-c2ccccc2)nc2ncnn12)/c1ccc(OCc2ccccc2)cc1,0.4
CCCC1c2ccsc2CCN1C(=O)c1cc(OC)cc(OC)c1 (stereo not given),-0.32
Cc1ccc(Br)cc1[N+](=O)[O-],-1.05
CN1C2C=C(N(CCc3ccccc3)C(=O)c3ccccc3)CC1CC2 (stereo not given),3.14*
Cc1c(CO)c2ccccc2n1Cc1ccc(Br)cc1,0.5
CC1CCc2sc3ncnc(N4CCN(CCO)CC4)c3c2C1 (stereo not given),8.66
CNC(=S)N/N=C(\C)c1ccc(F)cc1,2.5
COC(=O)c1ccc2c(c1)N(C)S(=O)(=O)c1cnc(SC)nc1-2,-2.91
CN(C)/C=C1/C(=O)NN=C1CSc1ccccn1,-7.54
C=CCn1c(Sc2ncc(Br)cc2[N+](=O)[O-])n[nH]c1=O,-0.93
O=C(Nc1ncc2c(n1)CC(c1ccccc1)CC2=O)c1ccco1 (stereo not given),4.16*
SMILES,Dicer inh
O=C(CN1C2=NCCCN2c2ccccc21)c1ccccc1,10.9
CCCOC(=O)CSc1nnc(-c2ccc(N(C)C)cc2)o1,-1.4
O=S(=O)(c1ccc(Cl)cc1)c1cn[nH]c1-c1ccc(Cl)cc1,0.56
C/C(=N/NC(=O)c1ccccc1)C(=O)O,3.29*
N#Cc1cnc(-c2ccncc2)nc1-c1cccs1,0.18
c1cc(-c2nc3cc4sc(-c5ccn[nH]5)nc4cc3s2)[nH]n1,3.18*
COc1ccc(N2C(=O)CC(N3CCC(C(=O)O)CC3)C2=O)cc1 (stereo not given),0.07
COc1cc2nc(NC(C)=O)sc(=O)c2cc1OC,3.64*
CC(=O)Oc1ccc(C2C(C(=O)OCCOc3ccccc3)=C(C)NC3=C2C(=O)CCC3)cc1 (stereo not given),0.48
CCOC(=O)CCc1nc2ccccc2[nH]1,0.58
COc1ccc2c(c1)C(=O)N(c1ccc(C)cc1)C(=O)C2,1.18
CCCN1C(=O)C2(/C(=C(/O)c3ccc(C)cc3)C(=O)C(=O)N2CCOC)c2ccccc21 (stereo not given),1.23
COc1cc(/C=C/c2nc(-c3ccccc3O)n(-c3ccccc3)n2)ccc1O,6.04*
O=c1[nH]c2ccccc2nc1-c1ccc(Br)s1,0.02
CC1(C)Cc2c(c(N3CCOCC3)nc3sc4c(NCCCO)nnnc4c23)CO1,0.69
Nc1cc(C(F)(F)F)ccc1N1CCCCC1,-0.13
O=C(NNc1cc(Cl)ccc1Cl)c1sccc1Cl,5.17*
COC(=O)c1cc(-c2ccc(S(=O)(=O)NC(C)c3ccccc3)cc2)c(C(F)(F)F)s1 (stereo not given),-2.69
N#CC1=C2N=C(N)c3ccccc3N2C2=C(C(=O)CCC2)C1c1ccc2c(c1)OCO2 (stereo not given),2.36
Cc1ccc(/C(O)=C2\C(=O)C(=O)N(CCCN3CCOCC3)C2c2ccc(F)cc2)cc1 (stereo not given),-0.14
CC(C)(C)C(=O)Nc1ncccc1/C=C1\C(=O)Nc2ccccc21,-0.14
COC(=O)c1ccc(C2Oc3c(OC)cccc3C3CC(c4cccs4)=NN32)cc1 (stereo not given),-1.57
CC1=C(C(=O)Nc2cc(C)ccn2)C(c2cccnc2)C2=C(CCCC2=O)N1 (stereo not given),2.7
O=C(O)CCCCCCCC(=O)O,0.04
CC(C)(C)c1cc2nc(C(F)(F)F)cc(NNC(=O)Nc3ccc(Cl)cc3)n2n1,-0.09
SMILES,Dicer inh
CCOc1nn(-c2ncc(C(F)(F)F)cc2Cl)c(=O)o1,1.78
COCc1nc2sc(C(=O)OC)c(N)c2cc1C(=O)OC,0.03
CCOc1ccc(N2CCCn3c2nc2c3c(=O)n(CC(=O)O)c(=O)n2C)cc1,0.38
Cc1cccc(C2CC(=O)c3cnc4c(-c5ccc(F)cc5)c(C)nn4c3C2)c1 (stereo not given),-0.19
CCc1ccc2nc(Nc3nc(CSc4nnc(C)s4)cc(=O)[nH]3)nc(C)c2c1,3.07*
NC(Cc1c[nH]c2ccc(Br)cc12)C(=O)O (stereo not given),-0.81
NS(=O)(=O)c1cc(Cl)cc(Cl)c1,-0.43
COc1ccc(C2N=C(N)Nc3nc4ccccc4n32)c(OC)c1 (stereo not given),0.18
O=C(CSc1cc(C(F)(F)F)cc(C(F)(F)F)c1)Nc1ccccc1F,0.08
CCOC(=O)NNC(=S)NC1CCCCC1,0.14
CC(C)CN1C(=O)C(=O)/C(=C(\O)c2ccc(Cl)cc2)C1c1cccc(O)c1 (stereo not given),-0.91
Cc1onc(-c2ccccc2Cl)c1C(=O)N1CCCN2C(=O)c3ccccc3C21 (stereo not given),2.9
CCN1C(=O)C2(/C(=C(/O)c3ccc(C)c(F)c3)C(=O)C(=O)N2CCOC)c2ccccc21 (stereo not given),8.73*
COc1ccc(NC(=O)NC(=O)C(C)c2ccc(CC(C)C)cc2)cc1 (stereo not given),-0.49
CCOc1ccc(N2CCCCn3c2nc2c3c(=O)n(CC)c(=O)n2C)cc1,-1.56
O=C1CCC(=O)N1c1nccs1,3.23*
Cc1csc2c(=O)nc3c(C#N)n[nH]n3c12,-0.08
Cc1c(NC(=O)c2cc3n(n2)C(C(F)(F)F)CC(c2ccco2)N3)c(=O)n(-c2ccccc2)n1C (stereo not given),0.96
C=CCN1C(=O)C(O)(CC(=O)c2ccc(OC)cc2OC)c2cc(Br)ccc21 (stereo not given),-0.27
COc1cc(C2Oc3ccccc3C3CC(c4ccccc4)=NN32)ccc1OC(C)=O (stereo not given),4.45*
CCCC(=O)N1C2=C(C(=O)c3ccccc32)C(c2ccc(Cl)cc2)c2c1n(C)c(=O)n(C)c2=O (stereo not given),2.56
COc1cc2c(cc1OC)/C(=C/c1cc(OC)c(OC)c(OC)c1)C(=O)N2,1.67
O=C(NNc1cc(Cl)ccc1Cl)c1ccc(F)cc1F,1.34
